# APE1 inh = APE1 (human) endonuclease inhibition. AID 2517. recombinant APE1, TAMRA/BHQ-2 abasic DNA cleavage fluorescence. Potency, µM (series often up to 65.8 µM), for inactives: at the top dose activity change, negative = inhibition, most hits filed as inhibitors. P27695. hit rate 0.35% among 350,000;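 note: potency is the fitted concentration of half-maximal effect; plate controls were vehicle for no effect and reference inhibitor for full effect; nearly all actives have a fitted effect of over 55% in size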
# Target sequence (P27695 whole entry, looked up): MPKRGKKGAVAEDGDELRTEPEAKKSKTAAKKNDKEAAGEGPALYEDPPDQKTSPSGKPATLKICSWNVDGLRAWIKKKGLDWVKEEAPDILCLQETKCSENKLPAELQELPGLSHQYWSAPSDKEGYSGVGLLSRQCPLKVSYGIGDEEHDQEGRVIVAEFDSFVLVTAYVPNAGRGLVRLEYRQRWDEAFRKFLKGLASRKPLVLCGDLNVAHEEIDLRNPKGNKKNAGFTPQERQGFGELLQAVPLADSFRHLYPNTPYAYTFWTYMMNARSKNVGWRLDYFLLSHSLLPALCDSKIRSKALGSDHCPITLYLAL
#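 Substrate: short duplex with […] THF abasic site, 5'-TAMRA and 3'-BHQ-2, 50 nM final. APE1 at 0.75 nM, preincubated 15 min RT with compound. Fluorescence increase from first to third read measured activity.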
# PI5P4Ka inh = inhibitors of human PI5P4K alpha | P48426 | PI5P4Kalpha enzyme, ADP-Glo luminescence, 60 min; hits give low values | max response, % | hit rate 1.2% among 330,000 | AID 652105; active = max response of -50% or lower; inconclusive = between -30% and -50%; inactive = -30% or higher; note: value at the top dose of about 77 µM
#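 Compounds were pin-transferred onto PI5P4Kalpha and substrate in HEPES pH 7.4 buffer with EGTA, CHAPS and 5% DMSO. ATP (5 microM final) started the reaction, which ran 60 minutes at room temperature before ADP-Glo detection.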
# RECQ1 inh-1 = inhibitors of human RECQ1 DNA helicase | P46063 | RECQ1 DNA unwinding, red fluorescence kinetic read | Potency, µM (top dose mostly 57.3 µM), without a hit: at the top dose activity, negative = inhibition, actives largely listed as inhibitors | hit rate 0.54% among 240,000;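 note: potency is the fitted concentration of half-maximal effect; plate controls were vehicle for no effect and no enzyme for full effect; nearly all actives have a fitted effect of over 30% in size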
#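 50 nM RECQ1T1 preincubated 15 min with compound in Tris pH 8.0 buffer with MgCl2, DTT, Tween-20 and 2.5 ug/ml poly(dI-dC); started with 200 nM TAMRA/BHQ-2 forked duplex and 2 mM ATP. Unwinding read as fluorescence (525/598 nm), two reads 2 h apart.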
# BLM inh = blocks DNA unwinding by human BLM helicase; AID 2528; P54132; recombinant BLM DNA unwinding, fluorescence dequenching; hit rate 0.2% among 350,000; Potency, µM (doses to about 56.1 µM), for inactives: at the top dose activity change, negative = inhibition, hits mostly inhibitors;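 note: potency is the fitted concentration of half-maximal effect; plate controls were vehicle for no effect and no enzyme for full effect; nearly all actives have a fitted effect of over 35% in size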
# GCN5L2 inh = GCN5L2 (KAT2A) acetyltransferase inhibition; hit rate 0.21% among 390,000; GCN5L2 HAT assay, ThioGlo1 CoA-SH fluorescence; Potency, µM (titrated, usually from 58.9 µM), inactives show at the highest dose activity change, negative = inhibition, actives largely listed as inhibitors; AID 504327; Q92830; note: potency is the fitted concentration of half-maximal effect
#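 ThioGlo1-coupled HAT assay: 20nM GCN5L2, 70uM acetyl-CoA, 75uM H3(1-25) peptide, pH 7.5. Fluorescence read at 340/540nm at start and after 20 min at room temperature.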
# FEN1 inhibitor = inhibitors of human flap endonuclease 1 | Recombinant FEN1 flap cleavage, fluorescence, 15 min | hit rate 0.35% among 390,000 | Potency, µM (titrated, usually from 114 µM), for inactives: top-dose activity change, negative = inhibition, actives largely listed as inhibitors; note: potency is the fitted concentration of half-maximal effect; nearly all actives have a fitted effect of over 65% in size
# Target sequence (P39748 whole entry, looked up): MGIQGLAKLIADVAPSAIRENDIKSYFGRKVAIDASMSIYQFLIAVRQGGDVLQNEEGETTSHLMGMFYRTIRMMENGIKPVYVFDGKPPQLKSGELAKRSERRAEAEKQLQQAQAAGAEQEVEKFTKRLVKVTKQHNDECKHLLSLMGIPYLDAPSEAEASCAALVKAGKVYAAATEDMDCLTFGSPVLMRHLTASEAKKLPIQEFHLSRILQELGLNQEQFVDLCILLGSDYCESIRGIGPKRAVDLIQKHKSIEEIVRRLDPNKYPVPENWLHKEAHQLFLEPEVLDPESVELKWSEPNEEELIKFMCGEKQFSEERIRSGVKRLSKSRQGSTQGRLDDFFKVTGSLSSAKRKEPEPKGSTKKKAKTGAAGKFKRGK
#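 Quantitative HTS format: each compound was titrated, incubated with 10 nM nuclease for 15 min at room temperature, then challenged with flap substrate at 50 nM final. Signal change over 15 min gave concentration–effect curves.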
# RECQ1 conf = confirmation of human RECQ1 helicase inhibitors; shares compounds with RECQ1 inh-1; RECQ1 helicase DNA unwinding, fluorescence; Potency, µM (series often up to 229 µM), without a hit: top-dose activity change, negative = inhibition, actives largely listed as inhibitors; hit rate 28% among 610; AID 2708; note: potency is the fitted concentration of half-maximal effect; nearly all actives have a fitted effect of over 45% in size
# ADP FP counter = counter-screen for RECQ1 inhibitors: ADP displacement; shares compounds with RECQ1 inh-1; ADP fluorescence polarization displacement counterscreen; Potency, µM (doses to about 228 µM), without a hit: at the top dose activity change, negative = inhibition, hits mostly inhibitors; hit rate 27% among 530; AID 2711; note: potency is the fitted concentration of half-maximal effect; nearly all actives have a fitted effect of over 45% in size
# RECQ1 inh-2 = confirmation of human RECQ1 helicase inhibitors | shares compounds with RECQ1 inh-1 | recombinant RECQ1 DNA unwinding, red fluorescence | Potency, µM (titrated, usually from 119 µM), for the others: at the top dose activity, negative = inhibition, usual class: inhibitors | hit rate 15% among 1,100 | AID 504841; note: potency is the fitted concentration of half-maximal effect; nearly all actives have a fitted effect of over 50% in size
# * hit, by the source's call; i = inactive; ? = inconclusive; / = not tested or not shown; [ ] = remark or other dose. Only some compounds are listed: those with a hit (about 1.5% of all), similar ones and a draw of the others. Unless noted, calls come from the whole dose curve; as a rule, active = well fitted curve in the direction sought with a large enough effect; inconclusive = small, poorly fitted or top-dose-only effect, or another doubt; inactive = no such curve, though single readings can be large; an effect the other way counts as inactive or inconclusive. Unless noted, % is set by controls: 0 for no effect and ±100 for the full control effect.
SMILES,APE1 inh,PI5P4Ka inh,RECQ1 inh-1,BLM inh,GCN5L2 inh,FEN1 inhibitor,RECQ1 inh-2,others
CC(NC(=O)/C(=C/c1cccc([N+](=O)[O-])c1)NC(=O)c1ccco1)C(=O)O (stereo not drawn),20.9%,-2.4,-10.9%,2.1%,23.4%,-2.2%,/,RECQ1 conf=-0.2%;ADP FP counter=8.4%
O=C(Nc1ccc(Cl)cc1)Nc1ccccc1C(=O)O,-2.9%,3.0,31.8%,2.3%,18.8%,-3.6%,/,
O=S1(=O)NCC23CCC(CC21)O3 (stereo not drawn),-6.6%,/,0.7%,-2.3%,/,2.7%,/,
CCCCn1c(SCC(=O)c2ccc(O)c(O)c2)nc2ccsc2c1=O,-8.8%,-23.3,22.4µM*,-24.0%,-3.9%,7.2%,8.91µM*,
C=CC(C)(C)c1c(O)c(CC=C(C)C)c(O)c2c(=O)c3ccc(O)c(O)c3oc12,/,-12.0,/,/,/,-26.4%,/,
CC(C)(C)C(=O)OCCNc1nc(-c2ccccc2)nc2ccccc12,10.5%,-1.8,7.94µM*,-7.2%,-7.9%,-20.3%,-16.9%,RECQ1 conf=2.0%[114 µM]
COc1cc2nc(CCc3nc4cc(OC)c(OC)cc4[nH]3)[nH]c2cc1OC,/,/,/,/,/,-33.6%,/,
COc1ccc(OC)c(-c2csc(NC(=O)Cn3[nH]c(=O)c4ccccc4c3=O)n2)c1,-4.4%,3.0,28.2µM*,-11.3%,-4.8%,47.6%,?,
COc1cc(C2C(C#N)=C(N)Oc3n[nH]c(-c4cccnc4)c32)ccc1OCC(N)=O (stereo not drawn),-1.8%,-17.5,4.4%,-0.6%,-8.5%,-11.3%,/,
O=C(N/N=C/c1cn(-c2cccs2)nc1-c1ccccc1)c1ccccc1Br,-8.5%,0.5,-8.9%,-7.4%,-15.0%,-14.4%,/,
O=C(COc1ccc(Cl)cc1Cl)Nc1cccc(-c2ccc(N3CCOCC3)nn2)c1,27.9%,-7.0,/,/,-4.6%,7.2%,/,
CCc1c(C)nc2cc(-c3ccccc3)[nH]n2c1=O,17.0%,-17.0,/,3.1%,-0.1%,-9.3%,/,
O=C(O)c1cccc2cc(-c3ccccc3)oc(=O)c12,23.5%,2.0,/,-4.6%,-8.8%,-3.0%,/,
Cc1ccc(S(=O)(=O)Nc2ccc(N3CCCCC3)cc2)cc1,4.8%,0.6,?,-7.3%,-11.2%,-2.5%,-8.3%,
Cc1ccc(CNS(=O)(=O)c2ccc3c(c2)CCN3C(=O)CCCC(=O)O)cc1,-11.5%,-9.0,i,2.3%,-11.3%,-8.7%,/,RECQ1 conf=14.4%;ADP FP counter=-7.7%
Clc1cccc[n+]1CCCCCC[n+]1ccccc1Cl,/,/,/,/,/,0.0%,/,
Cc1c(C(=O)N2CCCC(C)C2)sc2ncnc(N3CCCCC3C)c12 (stereo not drawn),?,0.1,-16.1%,-2.1%,-7.6%,-14.6%,/,
COc1ccc(CN(Cc2ccccc2)C(=O)c2cccc(C#N)c2)cc1COc1ccc(NC(C)=O)cc1,/,/,/,/,/,3.9%,/,
O=C(O[C@H]1CN2CCC1CC2)N1CCc2ccccc2[C@@H]1c1ccccc1,/,/,/,4.2%,4.3%,/,/,
CCN(CC)c1cccc(OC2=NS(=O)(=O)c3ccccc32)c1,15.3%,-10.1,?,-3.9%,-3.4%,-0.9%,-22.0%,
O=C(CSc1nc2ccsc2c(=O)n1CC1CCC(C(=O)O)CC1)c1ccc(Cl)cc1 (stereo not drawn),?,11.1,?,-16.4%,-4.8%,?,20µM*,
O=C(CN1C(=O)C2CCCCC2C1=O)Nc1nc(-c2ccccn2)cs1 (stereo not drawn),4.3%,-25.4,-2.8%,-4.7%,-10.3%,-2.2%,/,
N#Cc1c(-c2ccc(F)cc2)cc(-c2cccnc2)nc1N,-2.0%,-8.9,-6.0%,-3.1%,-1.1%,-1.8%,/,
Nc1cccc[n+]1C(c1ccnc2ccccc12)[n+]1ccccc1N,/,/,/,/,/,-18.1%,/,
COc1ccc(-c2cc(=S)ss2)cc1,/,/,/,-4.0%,-14.3%,/,/,
Nc1nc(Nc2cccc(Cl)c2)nc(NCCO)c1[N+](=O)[O-],-2.8%,-63.2*,?,?,0.1%,?,50.1µM*,
CCOc1ccc(C(=O)NCCC(=O)NCCCC(=O)O)cc1,-0.6%,/,i,-0.3%,-3.8%,-1.2%,/,
CCOc1ccc(/C=C/c2cc[n+](C)c3ccccc23)cc1OCC,/,/,/,/,/,-28.8%,/,
O=C(O)c1ccc(CN2C(=O)CSC2=S)cc1,?,/,15.8µM*,-2.2%,3.2%,?,-21.8%,RECQ1 conf=-1.0%[114 µM];ADP FP counter=47.6%[91.9 µM]
COc1cccc(/C=c2/[nH]c(=O)/c(=C\c3cccc(OC)c3OC)[nH]c2=O)c1OC,/,/,/,/,/,-5.8%,/,

# Assay outcomes (PubChem BioAssay)
